# Results reported in PubChem BioAssay (NCI).
# Values joined by “and” are separate entries in the source; they are usually repeats but may differ in a detail not shown here. Equal values may be shown once. About 83,000 compounds went through this panel and 20% of them were active in at least one assay; those are over-represented in the sample as a whole.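 Treatment: one concentration, 48 hours, 96-well format. Scoring: percent growth, with anything below 10 considered active.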 Active and inactive are the calls of the source.
# Test system: A549/ATCC NSCLC
# Assay: NCI-60 one-dose screen, 48 h (100 = growth as untreated, 0 = no growth, -100 = all killed)
# Conditions: 0.01 µM
# Description: Growth inhibition of the A549/ATCC human Non-Small Cell Lung tumor cell line is measured as a screen for anti-cancer activity. Cells are grown in 96 well plates and exposed to the test compound for 48 hours. Compounds are tested at a single concentration, which is 10^-5 M for most compounds. The reported endpoint is percent growth (GI% or GIPRCNT), where numbers from 0 - 100% represent growth inhibition, and numbers from -100% - 0 represent cell death. For example, a value of 40 represents 60% growth inhibition. A value of 0 means no net growth occurred over the course of the experiment. A value of -40 indicates 40% of cells at the beginning of the experiment died by the end of the experiment. A value of -100 means all cells are dead at the end of the experiment.
# NCI-60 Human Tumor Cell Lines Screen was performed using the standard one-dose NCI protocol, which is described in more detail at https://dtp.cancer.gov/discovery_development/nci-60/default.htm.
# Compounds with GIPRCNT values below 10 were considered active. Activity score was based on GIPRCNT using the following formula: […]
# Score is 0 for GIPRCNT values of 100 or above, 50 for GIPRCNT values of 0, and 100 for GIPRCNT values of -100.
row,Compound,growth
1,CC(=O)O[C@H]1C(=O)[C@@]2(C)[C@H]([C@H](OC(=O)c3ccccc3)[C@]3(O)C[C@H](OC(=O)[C@H](O)[C@@H](NC(=O)c4ccccc4)c4ccccc4)C(C)=C1C3(C)C)[C@]1(OC(C)=O)CO[C@@H]1C[C@@H]2O,31.4% (inactive)

# Same assay, conditions: 2.5 µM
row,Compound,growth
1,CC(=O)O[C@H]1C(=O)[C@@]2(C)[C@H]([C@H](OC(=O)c3ccccc3)[C@]3(O)C[C@H](OC(=O)[C@H](O)[C@@H](NC(=O)c4ccccc4)c4ccccc4)C(C)=C1C3(C)C)[C@]1(OC(C)=O)CO[C@@H]1C[C@@H]2O,18.5% (inactive)

# Same assay, conditions: 5 µM
row,Compound,growth
1,CC(=O)O[C@H]1C(=O)[C@@]2(C)[C@H]([C@H](OC(=O)c3ccccc3)[C@]3(O)C[C@H](OC(=O)[C@H](O)[C@@H](NC(=O)c4ccccc4)c4ccccc4)C(C)=C1C3(C)C)[C@]1(OC(C)=O)CO[C@@H]1C[C@@H]2O,21.2% (inactive)

# Same assay, conditions: 10 µM
row,Compound,growth
1,O=C1C=CC(=O)N1c1ccc(N2C(=O)C=CC2=O)cc1,101% (inactive)
2,Cc1c(-c2ccccc2)[nH]c2ccccc12,102% (inactive)
3,S=P(N1CC1)(N1CC1)N1CC1,103% (inactive) and 69.9% (inactive)
4,O=c1[nH]cc(/C=N\Nc2ccccc2)c(=O)[nH]1,29.4% (inactive)
5,COc1ccc(C(C#N)=C2C=CC(=NO)C=C2)cc1,88.9% (inactive)
6,O=S(=O)(c1cc(Cl)ccc1O)c1cc(Cl)ccc1O,81.3% (inactive)
7,Cc1cc(Cl)ccc1NC(=O)/C(Cl)=C1/Sc2ccccc2NC1=O,112% (inactive)
8,COc1ccc2oc(-c3ccc(Cl)cc3)c(N3CCN(C)CC3)c2c1,39.6% (inactive)
9,CC1CCC2(C(=O)O)CCC3(C)C(=CCC4C5(C)CC(O)C(O)C(C)(CO)C5C(O)CC43C)C2C1C (stereo not given),27% (inactive)
10,ClCCn1c(CCl)nc2ccc(Cl)cc21,-12.5% (active)
11,CC(=O)O[C@H]1C(=O)[C@@]2(C)[C@H]([C@H](OC(=O)c3ccccc3)[C@]3(O)C[C@H](OC(=O)[C@H](O)[C@@H](NC(=O)c4ccccc4)c4ccccc4)C(C)=C1C3(C)C)[C@]1(OC(C)=O)CO[C@@H]1C[C@@H]2O,47.3% (inactive) and 29.9% (inactive)
12,N#C/C(=C/N1C(=O)/C(=C/c2ccc([N+](=O)[O-])cc2)SC1=S)c1nc2ccccc2s1,91.4% (inactive)
13,O=C(CNS(=O)(=O)Cc1ccccc1)NNc1ccccc1,55.8% (inactive)
14,CC[C@@]1(OC(=O)CN(C)C)C(=O)OCc2c1cc1n(c2=O)Cc2cc3c(N)cccc3nc2-1,4.76% (active)
15,N#CC(=C1C=CC(=NO)C=C1)c1ccccc1,34% (inactive)
16,C=C1N(C)c2ccc(Cl)cc2C1(C)C,44.4% (inactive)
17,O=C(NC(=S)Nc1ccccn1)c1ccccc1,101% (inactive)
18,Cn1ncc2cc3c(Nc4ccc(Cl)cc4)cccc3nc21,80% (inactive)

row,Compound,growth
1,NCc1c(O)ccc2ccccc12,94.7% (inactive)
2,O=C1c2cccc3cc([N+](=O)[O-])cc(c23)C(=O)N1CCN1CCCC1,-28.6% (active)
3,COc1cc(N)ccc1Nc1c2ccccc2nc2ccccc12,40.8% (inactive)
4,CCC(=O)Oc1ccc(/C=N/NC(N)=S)nc1,98.8% (inactive)
5,Cc1cc(C)c(N2C(=O)CC(Sc3ccccc3N)C2=O)c(C)c1 (stereo not given),74.8% (inactive)
6,O=C1C(Cl)=C(Cl)C(Cl)(Cl)C(Cl)C1(Cl)Cl (stereo not given),105% (inactive)
7,COc1cccc(C(c2cc3c(cc2O)OCO3)N2CCOCC2)c1OC (stereo not given),99.9% (inactive)
8,Cc1cc(O)c2c(c1O)C(=O)C13C(=C2O)C(=O)C2C(O)C1C1C(O)C3C(=O)C3=C(O)c4c(O)cc(C)c(O)c4C(=O)C321 (stereo not given),-11.4% (active)
9,Cn1c2nc3ccccc3c-2nc2ccccc21,96.1% (inactive) and 86.3% (inactive)
10,CN(C)c1ccc(/C=C/c2ccnc3ccccc23)cc1N,72.6% (inactive)
11,O=C1c2ccccc2CCC1(Br)Br,96% (inactive)
12,CCC(C)(c1ccc(O)c(C)c1)c1ccc(O)c(C)c1,83.4% (inactive)
13,Cc1cc(N=C2C=CC(=[N+](C)C)C=C2)c(N)cc1N,84.6% (inactive)
14,COc1ccc(N)c2c1C(=O)c1ccccc1C2=O,96.7% (inactive)
15,O=[N+]([O-])c1cc(S(=O)(=O)Nc2ccccc2)ccc1Cl,91.6% (inactive)
16,COc1ccc2c(c1)[nH]c1c(/C=C/c3ccccc3)nccc12,87.3% (inactive)
17,CN(CC(=O)O)c1ccc(/C=C/c2ccnc3ccccc23)cc1,74.3% (inactive)
18,Nc1nc(N)c2cc(Sc3ccc4ccccc4c3)ccc2n1,15.2% (inactive)

# Same assay, conditions: 100 µM
row,Compound,growth
1,S=P(N1CC1)(N1CC1)N1CC1,52.2% (inactive)
